Measured values reported in PubChem BioAssay (NCATS).
Inconclusive results are not listed. A number with no mark means an inactive call. The source made the active and inactive calls. Calls come from the whole dose curve; as a rule, active = well fitted curve in the direction sought with a large enough effect; inconclusive = small, poorly fitted or top-dose-only effect, or another doubt; inactive = no such curve, though single readings can be large; an effect the other way counts as inactive or inconclusive.

Target: Voltage-gated inwardly rectifying potassium channel KCNH2 (Homo sapiens) (UniProt Q12809)
Test: qHTS Assay for Small Molecule Inhibitors of the Human hERG Channel Activity (AID 588834);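 note: lower thallium flux fluorescence means stronger hERG block; nearly all actives have a fitted effect of over 50% in size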; note: potency is the fitted concentration of half-maximal effect; for activity change, negative = inhibition: top concentration of the series differs between compounds; % is set by controls: 0 for no effect and ±100 for the full control effect
Conditions: U2OS BacMam hERG, FluxOR thallium flux fluorescence; series mostly up to 46.1 µM; activity change, negative = inhibition: at the top concentration
Procedure, shortened: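 Thallium-flux (FluxOR) read-out on FDSS: fluorescence read 10 s before and 2 min after stimulation buffer. hERG-BacMam-transduced U2OS cells, compound exposure about 10 min. AC50 by standard Hill equation.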

Sequence of Voltage-gated inwardly rectifying potassium channel KCNH2 (Homo sapiens) (Q12809 whole entry, looked up): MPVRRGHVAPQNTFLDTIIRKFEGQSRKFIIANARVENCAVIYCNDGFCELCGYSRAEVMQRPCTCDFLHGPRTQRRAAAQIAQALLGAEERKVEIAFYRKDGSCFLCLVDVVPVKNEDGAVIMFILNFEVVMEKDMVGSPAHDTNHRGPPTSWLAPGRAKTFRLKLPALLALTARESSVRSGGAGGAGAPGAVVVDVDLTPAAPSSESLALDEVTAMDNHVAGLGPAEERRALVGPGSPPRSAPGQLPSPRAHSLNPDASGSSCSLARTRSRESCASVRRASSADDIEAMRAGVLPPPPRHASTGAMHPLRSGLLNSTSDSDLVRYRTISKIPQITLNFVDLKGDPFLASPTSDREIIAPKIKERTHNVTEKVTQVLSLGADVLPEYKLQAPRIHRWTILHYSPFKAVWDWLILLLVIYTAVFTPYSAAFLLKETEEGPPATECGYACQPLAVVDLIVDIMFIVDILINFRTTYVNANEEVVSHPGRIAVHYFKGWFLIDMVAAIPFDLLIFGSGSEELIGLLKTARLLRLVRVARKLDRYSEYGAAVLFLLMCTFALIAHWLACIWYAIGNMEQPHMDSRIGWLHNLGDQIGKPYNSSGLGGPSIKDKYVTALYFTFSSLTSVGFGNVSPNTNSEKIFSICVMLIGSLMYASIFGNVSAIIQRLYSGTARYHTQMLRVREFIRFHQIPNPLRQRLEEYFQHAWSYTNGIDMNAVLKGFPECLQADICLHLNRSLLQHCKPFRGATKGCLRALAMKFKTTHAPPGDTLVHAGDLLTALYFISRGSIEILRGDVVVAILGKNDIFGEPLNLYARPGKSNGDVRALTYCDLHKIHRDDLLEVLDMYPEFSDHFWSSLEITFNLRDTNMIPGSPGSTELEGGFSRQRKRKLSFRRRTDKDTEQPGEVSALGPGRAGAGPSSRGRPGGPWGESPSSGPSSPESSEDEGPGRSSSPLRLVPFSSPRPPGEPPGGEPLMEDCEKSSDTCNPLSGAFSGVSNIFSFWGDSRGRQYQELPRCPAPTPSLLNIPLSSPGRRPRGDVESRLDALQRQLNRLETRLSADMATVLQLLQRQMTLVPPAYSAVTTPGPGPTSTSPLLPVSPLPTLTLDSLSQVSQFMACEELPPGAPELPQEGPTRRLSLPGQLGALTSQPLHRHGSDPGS

In order of rising “activity change, negative = inhibition” value:
1. C[C@]12C=CC(=O)C=C1CC[C@@H]1[C@@H]2[C@@H](O)C[C@@]2(C)[C@H]1CC[C@]2(O)C(=O)CO  -0.49%
2. C[C@]12CC[C@@H]3c4ccc(O)cc4CC[C@H]3[C@@H]1C[C@@H](O)[C@@H]2O  -0.14%
3. CC(=O)OCC(=O)[C@@]1(O)CC[C@H]2[C@@H]3CCC4=CC(=O)C=C[C@]4(C)[C@H]3[C@@H](O)C[C@@]21C  4.27%
4. CC(=O)OCC(=O)[C@@]12N=C(C)O[C@@H]1C[C@H]1[C@@H]3CCC4=CC(=O)C=C[C@]4(C)[C@H]3[C@@H](O)C[C@@]12C  20.1%

With `CCCSS/C(CCO)=C(\C)N(C=O)Cc1cnc(C)nc1N` the Potency was 11.2 µM (active).

Target: Luciferin 4-monooxygenase (Photinus pyralis) (UniProt P08659)
Test: Biochemical firefly luciferase enzyme assay for NPC (AID 624030);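 note: purified P. pyralis luciferase at 10 nM with luciferin and ATP substrate; 0% = DMSO and -100% = full luciferase inhibition by PTC124 control; nearly all actives have a fitted effect of over 70% in size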
Conditions: purified P. pyralis luciferase, luminescence, 5 min; series mostly up to 58.6 µM; activity change, negative = inhibition: at the top concentration
Procedure, shortened: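 Counter-screen for direct inhibition of the luciferase enzyme by approved-drug library compounds, run at 10 nM enzyme in 50 mM Tris acetate (final). Luminescence was read within 5 min of enzyme-buffer addition and normalized to PTC124 versus DMSO (0%).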

Sequence of Luciferin 4-monooxygenase (Photinus pyralis) (P08659 whole entry, looked up): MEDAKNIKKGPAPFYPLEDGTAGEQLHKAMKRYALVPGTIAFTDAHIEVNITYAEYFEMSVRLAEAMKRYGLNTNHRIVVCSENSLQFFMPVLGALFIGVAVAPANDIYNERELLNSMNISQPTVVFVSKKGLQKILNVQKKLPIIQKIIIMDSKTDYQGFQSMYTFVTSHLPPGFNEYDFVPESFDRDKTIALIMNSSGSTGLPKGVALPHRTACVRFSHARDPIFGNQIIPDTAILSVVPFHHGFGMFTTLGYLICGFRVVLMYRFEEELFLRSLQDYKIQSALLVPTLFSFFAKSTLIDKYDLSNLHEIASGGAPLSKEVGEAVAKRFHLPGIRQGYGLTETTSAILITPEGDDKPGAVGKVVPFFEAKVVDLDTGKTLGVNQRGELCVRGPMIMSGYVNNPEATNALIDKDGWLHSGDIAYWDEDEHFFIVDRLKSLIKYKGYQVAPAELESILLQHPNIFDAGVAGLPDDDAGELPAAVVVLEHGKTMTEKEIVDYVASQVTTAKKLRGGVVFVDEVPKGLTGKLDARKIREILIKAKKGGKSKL

In order of falling “activity change, negative = inhibition” value:
1. Oc1ccc(Cl)c2cccnc12  20.5%
2. Cc1cc(N)c2cc(NC(=O)Nc3ccc4nc(C)cc(N)c4c3)ccc2n1  9.68%
3. Cc1ccc(O)c2ncccc12  8.08%
4. CCCCCCCCCCCCCCCCCC(=O)OCC(O)CO (configuration not stated)  3.85%
5. C[C@]12C=CC(=O)C=C1[C@@H](F)C[C@@H]1[C@@H]2[C@@H](O)C[C@@]2(C)[C@H]1CC[C@]2(O)C(=O)CO  1.58%
6. O=C1OC2(c3ccc(O)cc3Oc3cc(O)ccc32)c2ccccc21  -5.09%
7. CCOC(=O)c1cccc(N)c1  -19.7%

With `NCCc1ccn[nH]1` the “activity change, negative = inhibition” value was 1.98% [at 24.9 µM].

System: not listed separately
Test: S16 Schwann cell viability assay (CellTiter-Glo assay) (AID 624031);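 note: native untransfected S16 rat Schwann cells; cellular ATP luminescence as a viability measure; plate controls were DMSO-treated cells for no effect and cell-free wells for full effect; nearly all actives have a fitted effect of over 70% in size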
Conditions: S16 rat Schwann cells viability, 24 h; series mostly up to 57.5 µM; activity change, negative = cytotoxicity: at the top concentration
Procedure, shortened: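 Cells were seeded at 500-750 per well in phenol red-free DMEM with 10% FBS and left overnight. Compounds or DMSO were pinned in, incubation ran 24 h at 37 °C/5% CO2, then CellTiter-Glo reagent was added and luminescence measured.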

In the case of `NCCc1ccn[nH]1`, the “activity change, negative = cytotoxicity” value was 0.662% [at 25.7 µM].

In order of falling “activity change, negative = cytotoxicity” value:
1. CCOC(=O)c1cccc(N)c1  11.8%
2. CCCCCCCCCCCCCCCCCC(=O)OCC(O)CO (configuration not stated)  -3.89%
3. Oc1ccc(Cl)c2cccnc12  -30%
